# HepG2 viability – HepG2 cytotoxicity, counter-screen for TGF-b inhibitors | HepG2 CAGA-GFP viability, ATP luminescence, 18 h | Potency, µM (doses to about 46.1 µM), for inactives: at the highest dose activity change, negative = cytotoxicity, hits mostly cytotoxic | 410,000 compounds, 0.76% hits | AID 588856
#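 HepG2 CAGA-GFP cells (1000/well, DMEM with 1% FBS) received compound, then TGF-beta at 500 pg/mL final, and were incubated 18 hours at 37 degrees C. Viability was read by CellTiter-Glo luminescence. Media-only wells were set as complete cell-killing and DMSO as no toxicity.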
# TGFb inhibitor – blocks TGF-b signaling; Potency, µM (doses to about 46.1 µM), for the others: at the highest dose activity, negative = inhibition, actives largely listed as inhibitors; 410,000 compounds, 1.2% hits; HepG2 CAGA-GFP TGF-b/SMAD3 reporter, GFP fluorescence, 18 h; TGF-beta stimulated, 500 pg/mL final; AID 588855; further: on the % scale 0 is the no-effect control and ±100 the full control effect; nearly all actives have a fitted effect of over 65% in size
#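 Per well, imaged GFP fluorescence of HEPG2 CAGA-GFP cells gives the signal; cells get compound, then TGF-beta (500 pg/mL final), 18 h at 37 degrees C; %Activity versus -TGF-beta and +DMSO controls.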
# Nrf2 ARE act – activators of Nrf2 (ARE) signaling | AREc32 ARE-luciferase reporter (MCF7-derived line), luminescence, 24 h | Potency, µM (doses to about 46.1 µM), without a hit: top-dose activation, hits mostly activators | 410,000 compounds, 0.31% hits; further: % of control where 0% means no effect; nearly all actives have a fitted effect of over 65% in size
#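 Luminescent ARE reporter assay in AREc32_Fluc cells: overnight plating at 37 deg C, 24 hr compound incubation, Steady-Glo added, 30 min RT before reading.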
# Nrf2 block – blocks Nrf2 signaling. 360,000 compounds, 2.1% hits. A549 ARE-Fluc reporter, luciferase luminescence, 18-24 h. AID 504444. Potency, µM (top dose mostly 46 µM), inactives show top-dose activity change, negative = inhibition, hits mostly inhibitors; further: on the % scale 0 is the no-effect control and ±100 the full control effect; nearly all actives have a fitted effect of over 60% in size
#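 Reporter: ARE-Fluc in A549. Exposure: 18-24 h, 37 °C, 5% CO2, 5% FBS OPTI-MEM. Readouts: fluorescent cytotoxicity (CellTiter-Fluor), then luminescent Nrf2 signal after BugLite.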
# A549 viability – kills or reduces viability of A549 cells in Nrf2 counter-screen. A549 ARE-Fluc cells, CellTiter-Fluor viability, 18-24 h. Potency, µM (top dose mostly 46 µM), inactives show at the top dose activity change, negative = cytotoxicity, actives largely listed as inhibitors. 390,000 compounds, 0.16% hits. AID 504648; further: on the % scale 0 is the no-effect control and ±100 the full control effect
#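 Cytotoxicity counterscreen: CellTiter-Fluor fluorescence was measured in A549 ARE_Fluc cells after 18-24 h of compound exposure in a concentration series. The subsequent BugLite luminescent read reports ARE-luciferase activity.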
# * marks the source's active call; other numbers are inactive results; ? = inconclusive; / = no result given; ! = repeats disagree; [ ] = dose if it differs, or a comment. Most compounds without a hit are left out; they make up all but 3.6% or so of the library. The call rests on the fitted dose curve; in most records, active means well fitted curve in the direction sought with a large enough effect; inconclusive means small, poorly fitted or top-dose-only effect, or another doubt; inactive means no such curve, though single readings can be large; an effect the other way counts as inactive or inconclusive. Potency means the concentration at half of the fitted maximal effect.
SMILES,HepG2 viability,TGFb inhibitor,Nrf2 ARE act,Nrf2 block,A549 viability
COc1ccc(-c2nnc(SCC(=O)N(Cc3ccccc3)C(C)(C)C)o2)cc1OC,-16%,?,-1%,23µM*,-16%
CCC1(C)Cc2c(sc3nnn(CC(=O)Nc4ccccc4)c(=O)c23)CO1 (configuration not stated),-41%,3%,0%,?,-16%
COc1ccccc1N1CCN(Cc2c[nH]c3ccccc23)CC1,-14%,5%,4%,-14%,-8%
O=C(CCNc1ccccc1)c1cccc([N+](=O)[O-])c1,-1%,-25%,?,-6%,1%
CCc1c(C#N)c(SCCC(=O)Nc2ccc(F)cc2)nc2c1C(=O)CC(C)(C)C2,-49%,?,0%,18µM*,?
COc1cc(SC#N)ccc1N=Cc1c(C)[nH]n(-c2ccc(Cl)cc2)c1=O,1%,65%,0%,-6%,1%
CN(C)S(=O)(=O)c1ccc(Cl)c(C(=O)Nc2cccc([N+](=O)[O-])c2)c1,-28%,?,13%,9.2µM*,-1%
COC(=O)C1=C(C)N(Cc2ccccc2)C(=S)N[C@H]1c1cccc(C(F)(F)F)c1,-2%,?,1%,18µM*,-21%
CCCCN(C(=O)Cn1nnc2ccccc21)C(C(=O)NCCOC)c1ccc(OC)cc1OC (configuration not stated),0%,-21%,-1%,14%,1%
COc1ccc(NC(=O)c2ccc([N+](=O)[O-])s2)c([N+](=O)[O-])c1,-1%,-2%,10µM*,3%,-19%
O=C(/C=C/c1ccoc1)c1ccccc1O,-2%,2%,0%,?,0%
Cn1c(=O)oc2cc(S(=O)(=O)Nc3ccc(F)cc3)ccc21,4µM*,8%,0%,8%,0%
COCC(=O)N(CCc1ccc(OC)c(OC)c1)Cc1cc2cc(C)ccc2nc1Cl,-7%,-30%,0%,16µM*,-1%
Cc1c(C(=O)Nc2ccc(-c3nnc4n3CCCCC4)cc2)oc2c1ccc1ccccc12,-78%,?,-3%,9.2µM*,?
CC(C)(C)c1ccc(/C=N/Nc2nncn2N)cc1,3.5µM*,-10%,-2%,-26%,3%
O=C(Nc1nc(-c2cccnc2)cs1)c1ccc([N+](=O)[O-])cc1,-17%,-23%,6%,-5%,-9%
Cn1c(CSCc2ccc(F)cc2)nnc1SCC(=O)Nc1nccs1,0%,-2%,2%,18µM*,?
NC(=NCCCCCCN=C(N)/N=C(\N)Nc1ccc(Cl)cc1)/N=C(\N)Nc1ccc(Cl)cc1,-28%,?,0%,23µM*!,?
CS/C(=N\NC(N)=O)c1ccccc1,6%,?,0%,6%,-5%
COCCn1c(C(F)(F)F)ccc(NC(=O)c2ccccc2)c1=O,-19%,-1%,?,?,3%
Cc1cc(N2CCN(c3ccccc3)CC2)nc2ccccc12,-22%,?,4%,0%,1%
COc1cccc(Nc2nc(C(N)CO)cs2)n1 (configuration not stated),-10%,13%,0%,/,/
COc1ccc(CC(=O)c2ccc(OC3OC(CO)C(O)C(O)C3O)cc2O)cc1 (configuration not stated),-3%,6%,0%,?,-6%
O=C(Nc1ccc2ccccc2c1)c1cnccn1,0%,-8%,0%,/,-9%
COc1ccc(S(=O)(=O)N2CCN(c3ccccc3)CC2)cc1C(=O)N1CCCC1,0%,-3%,0%,?,-4%
SMILES,HepG2 viability,TGFb inhibitor,Nrf2 ARE act,Nrf2 block,A549 viability
CCOc1ccccc1CNC(=O)C1CCN(c2nnc(C)c3c(C)n(-c4ccc(C)cc4)nc23)CC1,10µM*!,11µM*,7%,23µM*!,?
N#C/C(=C/c1ccc(N2CCCCCC2)o1)c1ccc(Cl)cc1,-45%,77%,11µM*,-7%,?
CCCCn1nc(NC(=O)c2cccs2)c2cc3ccccc3nc21,4%,?,0%,12µM*,-18%
Cc1ccc([N+](=O)[O-])c(OCCCN2CCC(Cc3ccccc3)CC2)c1,-64%,?,0%,?,9%
CCN1C(=O)c2ccccc2S(=O)c2ccc(C(=O)N3CCN(c4cccc(C)c4)C(C)C3)cc21 (configuration not stated),-17%,-6%,1%,16µM*,-29%
COC(=O)CC1(C(=O)OC)Oc2ccc(Br)cc2C(=O)N1c1cc(Cl)c(Cl)cc1Cl (configuration not stated),-31%,?,6%,?,1%
O=C(CSc1nc2ccccc2c(=O)n1Cc1ccco1)c1ccc(F)cc1,-26%,-13%,0%,12µM*,2%[1.84 µM]
COc1ccc(C(=O)NCCCNC(=O)c2cccnc2)cc1OC,-5%,-2%,0%,10µM*,1%
CCCN=C1N/C(=C\c2ccco2)C(=O)N1c1ccccc1,-13%,5%,22%,7%,-29%
COCCNC(=O)c1cccc(Nc2nc(-c3ccccc3)c3cc(Cl)ccc3n2)c1,-3%,-4%,2%,15µM*,?
CC(=O)NC(CC(=O)OCC(=O)N1CCN(S(=O)(=O)c2ccc(C)cc2C)CC1)c1ccccc1 (configuration not stated),-1%,?,1%,21µM*,4%
NC(=S)N/N=C\c1c2ccccc2cc2ccccc12,-53%,-12%,21%,?,-20%
O=C(NC(=S)N(CCCCO)C1CCCCC1)c1sc2ccccc2c1Cl,-28%,?,19%,12µM*,?
CC1(C)CC(=O)C/C(=N/NC(=O)c2ccc(-c3ccccc3)cc2)C1,-20%,-15%,0%,16µM*,-1%
COc1ccc(NC(=O)CSc2nc3sc(C)cc3c(=O)n2C)c(OC)c1,-21%,-1%,-1%,18µM*,-11%
CCOC(=O)CCC(=O)Nc1ccc(S(=O)(=O)N2CCc3ccccc32)cc1,2%,-3%,0%,3%,0%
CCN(CC)CCNC(=O)c1nn(-c2ccc(Cl)cc2)c2c1CCc1cc(OC)ccc1-2,14µM*,?,5%,13%,-1%
c1cc(-c2ccsc2)n2cnnc2c1,-2%,0%,-1%[9.22 µM],/,/
O=[N+]([O-])c1ccc(/C=C2\C=C(C(O)c3ccc([N+](=O)[O-])cc3)c3ccccc32)cc1 (configuration not stated),-21%,7.1µM*,/,/,/
COc1ccc(NC(=O)CN(c2cccc(F)c2)S(C)(=O)=O)cc1OC,-3%,15%,0%,1%,-6%
Cc1ccccc1C(=O)N1CCCC(CCC(=O)N2CCN(c3ccccn3)CC2)C1 (configuration not stated),-15%,-15%,1%,23µM*,-10%
COc1cc(NC(=O)c2cccs2)c(C(=O)OCC(=O)NCc2ccco2)cc1OC,4%,1%,3%,?,-16%
Cc1ccc(CS(=O)(=O)c2ncc(Cl)c(C(=O)Nc3nnc(C(C)C)s3)n2)cc1,11µM*!,13µM*,3%,21µM*!,?
